Measured values published in PubChem BioAssay AID1851 (National Center for Advancing Translational Sciences (NCATS), 2009).
“And” between values parts separate entries of the source, which are not always exact repeats. Equal values may be shown once. Among all 16,000 compounds or so, about 5,100 (32%) were called active. Another 25% or so got no clear call; they are omitted. The list shows a part of the results. A number with no mark means an inactive call. Calls come from the whole dose curve; as a rule, active = well fitted curve in the direction sought with a large enough effect; inconclusive = small, poorly fitted or top-dose-only effect, or effect the other way; inactive = no such curve, though single readings can be large or run the other way.

Molecular target: Cytochrome P450 3A4 (Homo sapiens) (UniProt P08684)
Sequence (P08684 whole entry, looked up): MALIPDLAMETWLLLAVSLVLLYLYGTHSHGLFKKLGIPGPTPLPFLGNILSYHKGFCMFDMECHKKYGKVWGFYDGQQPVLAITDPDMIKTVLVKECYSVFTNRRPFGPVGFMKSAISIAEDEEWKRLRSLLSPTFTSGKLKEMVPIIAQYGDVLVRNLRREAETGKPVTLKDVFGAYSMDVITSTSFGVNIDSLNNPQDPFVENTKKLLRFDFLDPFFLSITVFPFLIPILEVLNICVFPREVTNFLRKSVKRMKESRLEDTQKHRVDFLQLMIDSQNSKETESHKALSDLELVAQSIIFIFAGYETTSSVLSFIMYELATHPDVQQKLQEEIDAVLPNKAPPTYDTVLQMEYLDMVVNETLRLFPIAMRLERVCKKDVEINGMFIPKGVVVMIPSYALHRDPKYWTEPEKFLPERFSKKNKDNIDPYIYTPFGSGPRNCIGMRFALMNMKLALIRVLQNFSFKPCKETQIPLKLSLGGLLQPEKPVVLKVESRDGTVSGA
Experiment: Cytochrome panel assay with activity outcomes
Conditions: recombinant CYP, pro-luciferin dealkylation, luminescence, p450-cyp3a4; series mostly up to 57.1 µM
% is set by controls: 0 for no effect and ±100 for the full control effect.

| Compound | activity, negative = inhibition | AC50 |
| --- | --- | --- |
| N=C1c2ccccc2CN1NC(=O)c1ccc(Cl)cc1 | inactive | – |
| N[C@@H]1C=CC=C(C(=O)O)C1 | inactive | – |
| CC(=O)OC1=CC2=CC[C@H]3[C@H]4CCC(=O)[C@@]4(C)CC(=O)[C@]3(S)[C@]2(C)CC1 | -29.7% [at 11.4 µM] | – |
| NC(=O)CN1CCCC1=O | inactive | – |
| CC(C)N[C@@H](C)Cc1ccc(I)cc1 | inactive | – |
| CC(C)(C)C(=O)CP(=O)(O)O | -7.32% [at 11.4 µM] | – |
| Clc1cnc(Oc2ccc(Oc3ncc(Cl)cc3Cl)cc2)c(Cl)c1 | inactive | – |
| N[C@@H](CSC1c2ccccc2-c2ccccc21)C(=O)O | -17.3% [at 11.4 µM] | – |
| CN1CC[C@@]23c4ccccc4N[C@H]1[C@]21CCN(C)[C@@H]3Nc2ccccc21 | inactive | – |
| CC[C@]1(C2=NCCN2)Cc2ccccc2O1 | inactive | – |
| NC[C@H](O)c1ccc(O)cc1 | inactive | – |
| O=c1[nH]c(=O)n(CCc2ccc(F)cc2)c(O)c1C=NCCCN1CCOCC1 | – | 11.2 µM (active) |
| CN(C)[C@@H]1C(=O)C(C(N)=O)=C(O)[C@]2(O)C(=O)C3=C(O)c4c(O)cccc4[C@@](C)(O)[C@H]3[C@H](O)[C@@H]12 | inactive | – |
| COc1ccc(CCNc2cc(-c3ccccc3)nc3ncnn23)cc1 | – | 5.62 µM (active) |
| NS(=O)(=O)c1cc([C@@]2(O)NC(=O)c3ccccc32)ccc1Cl | inactive | – |
| CC(O)(CS(=O)(=O)c1cccc(C(F)(F)F)c1)C(=O)Nc1cccc(C(F)(F)F)c1 (stereo not given) | – | 1.41 µM (active) |
| N[C@H](Cn1ccc(=O)[nH]c1=O)C(=O)O | inactive | – |
| CC(C)CN1CC2(CCN(C(=O)Oc3ccccc3)CC2)C1 | inactive | – |
| C[N+]1([O-])[C@@H]2CC[C@H]1CC(OC(=O)[C@@H](CO)c1ccccc1)C2 (stereo not given in full) | inactive | – |
| CCN1C[C@@]2(COC)[C@H]3[C@@H](OC)[C@H]4C1[C@@]3([C@H](OC)C[C@@H]2O)[C@H]1C[C@@]2(O)[C@@H](OC(=O)c3ccccc3)[C@@H]1[C@@]4(OC(C)=O)[C@H](O)[C@@H]2OC | -14.5% [at 25.6 µM] | – |
| CCCN(CCC)CCc1c[nH]c2ccc(C(N)=O)cc12 | inactive | – |
| CCOCCN1CCC(OC(C)=O)C(C)C1 (stereo not given) | inactive | – |
| CC[C@H](C)C(=O)O[C@@H]1[C@H](O)[C@@H]2[C@H](CN3C[C@@H](C)CC[C@@H]3[C@@]2(C)O)[C@@H]2C[C@@]34O[C@@]5(O)[C@@H](OC(=O)[C@](C)(O)CC)CC[C@@]3(C)[C@H]5[C@H](OC(C)=O)[C@@H](OC(C)=O)[C@H]4[C@]12O | inactive | – |

| Compound | activity, negative = inhibition | AC50 |
| --- | --- | --- |
| CC[C@]1(c2cccc(O)c2)CCCCN(C)C1 | -9.23% [at 25.6 µM] | – |
| CCOc1ccc(C2C(C#N)=C(N)Oc3c2c(=O)oc2ccccc32)cc1 (stereo not given) | -8.38% [at 2.29 µM] | – |
| O=C(Oc1ccccc1)N1CCC[C@@]2(CCN(C(c3ccccc3)c3ccccc3)C2)C1 | – | 10 µM (active) |
| CCNC(=O)O/N=C(\C)c1sc(-c2ccccc2)nc1C | inactive | – |
| Cc1c2cc[n+](CCN3CCCCC3)cc2c(C)c2c1[nH]c1ccc(O)cc12 | -14.8% [at 11.4 µM] | – |
| c1ccc2c(c1)OC[C@@H](C1=NCCN1)O2 | inactive | – |
| C[C@@]12CC[C@H](O)C[C@@H]1CC[C@H]1[C@H]2CC[C@@]2(C)[C@@H](C3=CC(=O)OC3)CC[C@]12O | – | 3.16 µM (active) |
| O=C1CN=C(c2cccs2)c2c(sc3c2CCCC3)N1 | – | 15.8 µM (active) |
| Cc1sc2c(c1C)C(c1ccc(C(C)(C)C)cc1)=NCC(=O)N2CC(=O)Nc1nccs1 | – | 7.94 µM (active) |
| S=P(C1CCCCC1)(C1CCCCC1)[C@H](c1cccnc1)N1CCCC1 | – | 3.16 µM (active) |
| C[C@H](NC(C)(C)C)C(=O)c1cccc(Cl)c1 | inactive | – |
| Cc1ccc(OP(=O)(Oc2ccc(C)cc2)N2C=Cc3ccccc3[C@H]2C#N)cc1 | – | 2.51 µM (active) |
| CSCC[C@@H](N)P(C)(=O)O | -8.04% [at 11.4 µM] | – |
| Cn1c(=O)c2[nH]cnc2n(C)c1=O | inactive | – |
| CN(C)[C@@H]1C(=O)C(C(N)=O)=C(O)[C@]2(O)C(=O)C3=C(O)c4c(O)cccc4[C@](C)(O)[C@H]3C[C@@H]12 | -3.93% [at 11.4 µM] | – |
| NC(N)=NN=Cc1c(Cl)cccc1Cl | inactive | – |
| COc1cccc(-n2c(O)c(C=NCCN3CCOCC3)c(=O)[nH]c2=O)c1 | inactive | – |
| Cc1c2ccncc2c(C)c2c1[nH]c1ccccc12 | – | 0.158 µM (active) |
| CCCN(CCC)[C@H]1CCc2c(F)ccc(O)c2C1 | inactive | – |
| C[C@@H]1O[C@@H](O[C@H]2C[C@@H](O)[C@]3(CO)[C@@H]4[C@@H](O)C[C@]5(C)[C@H](C6=CC(=O)OC6)CC[C@@]5(O)[C@H]4CC[C@@]3(O)C2)[C@H](O)[C@H](O)[C@@H]1O | inactive | – |
| C[N+]1(C)[C@@H]2CC[C@H]1CC(OC(=O)c1c[nH]c3ccccc13)C2 (stereo not given in full) | – | 7.94 µM (active) |
| COC(=O)[C@H](N)CCCN=C(N)N[N+](=O)[O-] | inactive | – |
| CCOC(=O)c1ncn2c1[C@H]1CCCN1C(=O)c1cc(OC)ccc1-2 | inactive | – |

| Compound | activity, negative = inhibition | AC50 |
| --- | --- | --- |
| Cc1cc(NC(=O)CCC(=O)N2CCC3(CC2)OCCO3)no1 | inactive | – |
| Nc1nc(N)c(Cn2ccnc2)c(=O)[nH]1 | -3.48% [at 11.4 µM] | – |
| CCCN(CCC)C1Cc2cc(OC)c(OC)cc2C1 | inactive | – |
| CCC(=O)Nc1ccc(N2CCN(CC)CC2)c(Cl)c1 | inactive | – |
| CNC(C)(C)Cc1ccccc1 | inactive | – |
| COC(=O)C1(C)C=C2C(=C(C)C(=O)C2C)CN1 (stereo not given) | inactive | – |
| COC1=C(C)C(=O)c2c(c(COC(N)=O)c3n2C[C@@H]2[C@@H]3N2C)C1=O (stereo not given in full) | -20.6% [at 11.4 µM] | – |
| c1ccc(N2CC3(CCNCC3)C2)cc1 | inactive | – |
| Cc1o[nH]c(=O)c1C[C@H](N)C(=O)O | inactive | – |
| CCCN[C@@H]1CCc2c(OC)cccc2[C@@H]1C | inactive | – |
| CC(Oc1ccc(-c2ccccc2)cc1)C(=O)O (stereo not given) | 4.5% [at 11.4 µM] | – |
| NCC[C@H](O)C(=O)N[C@H]1C[C@@H](N)[C@@H](O[C@H]2O[C@@H](CN)[C@@H](O)[C@@H](O)[C@@H]2N)[C@@H](O[C@H]2O[C@@H](CO)[C@@H](O)[C@@H]2O)[C@@H]1O | inactive | – |
| CN(C)C(=O)Oc1cc(OC(=O)N(C)C)cc([C@@H](O)CNC(C)(C)C)c1 | inactive | – |
| O=[As](O)(O)c1ccc(NCc2ccccc2)cc1 | -8.35% [at 11.4 µM] | – |
| CCCN1CCC[C@H](c2cccc(O)c2)C1 | inactive | – |
| c1ccc(CCN2CCOCC2)nc1 | -6.24% [at 11.4 µM] | – |
| CCCCc1nc2ccccc2c(=O)n1-c1ccccc1[N+](=O)[O-] | – | 15.8 µM (active) |
| C[C@@H](Cc1cccc(C(F)(F)F)c1)NCCCc1ccccc1 | – | 5.01 µM (active) |
| CN1CCc2cc(O)cc3c2[C@H]1Cc1ccc(O)c(O)c1-3 | inactive | – |
| OC(c1ccccc1)(c1ccccc1)C1CCCN1 (stereo not given) | -2.76% [at 2.29 µM] | – |
| CC(N)Cc1ccccc1Sc1ccc(O)cc1 (stereo not given) | 13.2% [at 2.29 µM] | – |
| N[C@@H](CCCP(=O)(O)O)C(=O)O | inactive | – |
| CN(C)C(=O)Oc1cccc([N+](C)(C)C)c1 | inactive | – |

| Compound | activity, negative = inhibition | AC50 |
| --- | --- | --- |
| COc1ccccc1CC1C(=O)C2CCN1CC2 (stereo not given) | inactive | – |
| CC(=O)OCC1=C(C(=O)O)N2C(=O)[C@@H](N)[C@@H]2SC1 | inactive | – |
| Fc1ccc(CCNCc2ccc(Cl)c(Cl)c2)cc1 | -18.5% [at 2.29 µM] | – |
| CCCc1cc2c(n1CCO)C(C)C1CN(C(=O)c3ccccc3)C(C)(C(=O)OC)C21 (stereo not given) | – | 10 µM (active) |
| CCSc1nnc(C(N)Cc2ccccc2)o1 (stereo not given) | – | 11.2 µM (active) |
| O=C(Cc1ccc(Cl)c(Cl)c1)N1CCCC[C@H]1CN1CCCC1 | – | 15.8 µM (active) and 7.94 µM (active) |
| O=C(Nc1ccc(Cl)cc1)Nc1nccs1 | -2.97% [at 2.29 µM] | – |
| NC(N)=NC(=O)c1nc(Cl)c(N)nc1N | inactive | – |
| CCCN(CCC)[C@@H]1CCc2ccc(O)cc2C1 | inactive | – |
| C[C@@]12CCC(=O)C=C1C=C[C@H]1[C@H]3CC[C@](O)(CCC(=O)O)[C@]3(C)CC[C@@H]12 | inactive | – |
| O=C1CCCN1CC#CCN1CCCC1 | inactive | – |
| C[C@H](N)[C@H](O)c1ccc(O)c(O)c1 | inactive | – |
| c1ccc2c([C@@H]3CCN(CCN4CCOCC4)C3)c[nH]c2c1 | -4.68% [at 11.4 µM] | – |
| C[C@@H](Cc1ccccc1)NCCC(c1ccccc1)c1ccccc1 | inactive | – |
| COc1ccc(OC)c([C@H](O)[C@H](C)N)c1 | inactive | – |
| C[N+](C)(C)CC#CCN1CCCC1=O | inactive | – |
| C[C@H](N)Cc1c[nH]c2ccc(O)cc12 | inactive | – |
| C[C@@]12CC[C@H]3[C@@H](CC=C4C[C@H](OS(=O)(=O)O)CC[C@]43C)[C@H]1CCC2=O | inactive | – |
| CNCCCc1ccccc1 | inactive | – |
| C[C@H]1[C@H](NC(=O)/C(=N/OC(C)(C)C(=O)O)c2csc(N)n2)C(=O)N1S(=O)(=O)O (stereo in doubt) | inactive | – |
| Nc1nc(N)c(N=Nc2ccc([As](=O)(O)O)c(O)c2)c(N)n1 | 7% [at 11.4 µM] | – |
